Source: PubChem BioAssay
The list is not random: actives were taken first. Their share in the collection is about 19%.
TDP1 cell CPT – growth inhibition of DT40 Tdp1-/-;hTDP1 cells with camptothecin (screen for TDP1 inhibitors); chicken DT40 Tdp1-/-;hTDP1 cells + 20 nM CPT, ATP luminescence, 48 h; Potency, µM (series often up to 46.2 µM), for the others: top-dose activity change, negative = growth inhibition, most hits filed as inhibitors; 12% of 420,000 active; AID 686979; further: potency means the concentration at half of the fitted maximal effect; nearly all actives have a fitted effect of over 55% in size
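Chicken DT40 Tdp1-/- cells stably complemented with human TDP1 were seeded at 400 cells/well in medium containing 20 nM camptothecin, exposed to pin-transferred compounds, and grown at 37 °C for at least 48 hr. Viability was read as ATP luminescence.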
TDP1 cell noCPT – qHTS for Inhibitors of human tyrosyl-DNA phosphodiesterase 1 (TDP1): qHTS in cells in absence of CPT | DT40 Tdp1-/- hTDP1 cells, no CPT, ATP luminescence, 48 h | Potency, µM (titrated, usually from 46.2 µM), for inactives: at the highest dose activity change, negative = growth inhibition, actives largely listed as inhibitors | 15% of 420,000 active; further: potency means the concentration at half of the fitted maximal effect; nearly all actives have a fitted effect of over 55% in size
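Growth of hTDP1-complemented DT40 Tdp1-knockout cells is measured by ATP luminescence after at least 48 hr compound exposure at 37 °C, with DMSO substituting for the 20 nM CPT used in the parallel screen.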
HT1080NT lethal – kills 2HG-producing HT-1080-NT fibrosarcoma cells; HT-1080-NT fibrosarcoma viability, CellTiter-Glo ATP luminescence, 48 h; Potency, µM (highest dose often 46.1 µM), for inactives: top-dose activity, negative = less viability, most hits filed as cytotoxic; 1.6% of 360,000 active; AID 686970;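 further: NT is the 2HG producing partner of a matched IDH1 knockdown line; potency means the concentration at half of the fitted maximal effect; 0% = DMSO-treated cells and -100% = media-only wells without cells; nearly all actives have a fitted effect of over 55% in size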
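HT-1080-NT; 750 cells/well; 5% FBS RPMI; 48 h compound, 37 degrees C; CellTiter-Glo luminescence; curve fitting and curve-class assignment.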
HT1080 IDH1KD tx – toxicity to HT-1080 IDH1 knockdown cells (counter line); Potency, µM (doses to about 46.1 µM), inactives show at the highest dose activity, negative = toxicity, actives largely listed as cytotoxic; HT-1080 IDH1 knockdown viability, ATP luminescence, 48 h; AID 686971; 2% of 360,000 active;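 further: potency means the concentration at half of the fitted maximal effect; 0% = DMSO wells and -100% = cell-free medium wells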
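In this qHTS, HT-1080 cells depleted of IDH1 are exposed for 48 h at 37 °C to compound titrations. Toxicity is scored from CellTiter-Glo luminescence, with DMSO as full viability and medium alone as none.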
IL-1B inflam inh – blocks inflammasome-driven IL-1 beta release; THP-1 LPS/ATP IL-1B secretion, AlphaLISA, 16 h; active compounds read low; activity change, % at 57.5 µM; 4.7% of 360,000 active; in the data active means activity change below about -50%; inconclusive means mostly about -30% to -49%
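Secreted IL-1B measured by AlphaLISA bead assay after 16 h compound exposure of THP-1 cells; compounds (final up to 57.5 uM) added 1 h before LPS (250 ng/mL) and ATP (1.25 mM) stimulation; lower signal means less secretion.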
ELG1 repair inh – inhibitors of ELG1-dependent DNA repair in HEK293T cells; HEK293T ELG1-luciferase reporter, luminescence, 16 h; DNA damage induced by 5-fluorouridine; Potency, µM (titrated, usually from 46.1 µM), without a hit: at the top dose activity change, negative = inhibition, most hits filed as inhibitors; 2.3% of 330,000 active; AID 504467; further: potency means the concentration at half of the fitted maximal effect; nearly all actives have a fitted effect of over 55% in size
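HEK293T cells expressing luciferase-tagged ELG1 (2,000/well) received 5-Fluorouridine plus compound or DMSO for 16 hr at 37 °C. Luciferase was read by ONE-Glo luminescence after 30 min at room temperature.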
* marks the source's active call; other numbers are inactive results; [ ] = dose if it differs, or a comment. Unless noted, the call rests on the fitted dose curve; in most records, active means well fitted curve in the direction sought with a large enough effect; inconclusive means small, poorly fitted or top-dose-only effect, or another doubt; inactive means no such curve, though single readings can be large; an effect the other way counts as inactive or inconclusive. Unless noted, on the % scale 0 is the no-effect control and ±100 the full control effect.

What do the screens show for `CC(CCc1ccccc1)NC(=O)C1CCN(S(=O)(=O)N2CCCCC2)CC1` (stereo not drawn)?
TDP1 cell CPT: inconclusive; TDP1 cell noCPT: inconclusive; HT1080NT lethal: 10%; HT1080 IDH1KD tx: 1%; IL-1B inflam inh: -56*; ELG1 repair inh: inconclusive

Results for Cc1ccc(NC(=S)NNC(=S)Nc2ccc(C)cc2)cc1 ?
TDP1 cell CPT: 6.5µM*; TDP1 cell noCPT: 2.3µM*; HT1080NT lethal: 13%; HT1080 IDH1KD tx: 8%; IL-1B inflam inh: -1

How did C=C1CC(COc2ccc3c(C)c(Cl)c(=O)oc3c2)(c2ccccc2)OC1=O (stereo not drawn) do in these assays?
TDP1 cell CPT: 1.6µM*; TDP1 cell noCPT: 1.6µM*; HT1080NT lethal: 16µM*; HT1080 IDH1KD tx: 6.5µM*; IL-1B inflam inh: -100*

What do the screens show for `Cc1ccccc1N1CCN(C(=O)C2CCC(=O)N(C3CCCC3)C2)CC1` (stereo not drawn)?
TDP1 cell CPT: -10%; TDP1 cell noCPT: 6%; HT1080NT lethal: 4%; HT1080 IDH1KD tx: 9%; IL-1B inflam inh: 33; ELG1 repair inh: 6%

What do the screens show for `CCOc1ccc(-c2c[n+]3c(n2-c2ccccc2)CCCCC3)cc1`?
TDP1 cell CPT: 0.082µM*; TDP1 cell noCPT: 0.0073µM*; HT1080NT lethal: inconclusive; HT1080 IDH1KD tx: 18µM*; IL-1B inflam inh: inconclusive; ELG1 repair inh: inconclusive

Results for Cc1ccc(S(=O)(=O)CC(=O)N2CC(C)OC(C)C2)cc1 (stereo not drawn) ?
TDP1 cell CPT: 0%; TDP1 cell noCPT: 3%; HT1080NT lethal: -1%; HT1080 IDH1KD tx: 9%; IL-1B inflam inh: 22; ELG1 repair inh: 1%

Results for COc1ccc(N(CC(=O)NCCSCc2ccc(C)cc2)S(=O)(=O)c2ccccc2)cc1 ?
TDP1 cell CPT: inconclusive; TDP1 cell noCPT: 7.3µM*; HT1080NT lethal: -25%; HT1080 IDH1KD tx: inconclusive; IL-1B inflam inh: inactive; ELG1 repair inh: inconclusive

How did CC(C)(C)CCN1CCC(CN2CCNC2=S)CC1 do in these assays?
TDP1 cell CPT: -12%; TDP1 cell noCPT: -5%; HT1080NT lethal: 3%; HT1080 IDH1KD tx: -1%; IL-1B inflam inh: 8

How did CC(C)C[C@@H](CN1CCCC1CN1C(=S)NC[C@@H]1Cc1ccccc1)N1C[C@H](Cc2ccc(O)cc2)N(CC2CCCCC2)C1=S (stereo partly drawn) do in these assays?
TDP1 cell CPT: inconclusive; TDP1 cell noCPT: 18µM*; HT1080NT lethal: inconclusive; HT1080 IDH1KD tx: inconclusive; IL-1B inflam inh: -21

Results for COc1ccc(NC(=S)NC2CCN(Cc3ccccc3)CC2)cc1OC ?
TDP1 cell CPT: -8%; TDP1 cell noCPT: inconclusive; HT1080NT lethal: 0%; HT1080 IDH1KD tx: -5%; IL-1B inflam inh: -10; ELG1 repair inh: 15%

How did COc1cccc(CNC(C)(C)CO)c1OCc1ccc(Cl)cc1 do in these assays?
TDP1 cell CPT: -20%; TDP1 cell noCPT: inconclusive; HT1080NT lethal: -12%; HT1080 IDH1KD tx: -7%; IL-1B inflam inh: -57*; ELG1 repair inh: -4%

What do the screens show for `CN1CCN(c2ccc(NS(=O)(=O)c3ccc(Cl)cc3)cn2)CC1`?
TDP1 cell CPT: -6%; TDP1 cell noCPT: -22%; HT1080NT lethal: 4%; HT1080 IDH1KD tx: 6%; IL-1B inflam inh: -11; ELG1 repair inh: inconclusive

How did Cc1nn(-c2ccccc2)c(C)c1CC(=O)NCC1Cc2cc(-c3cncnc3)ccc2O1 (stereo not drawn) do in these assays?
TDP1 cell CPT: 7%[9.04 µM]; TDP1 cell noCPT: -9%

Results for CCOC(=O)C1(C)Oc2cccnc2NC1=O (stereo not drawn) ?
TDP1 cell CPT: -4%; TDP1 cell noCPT: -13%; HT1080NT lethal: 3%; HT1080 IDH1KD tx: 0%; IL-1B inflam inh: -70*; ELG1 repair inh: 7%

What do the screens show for `CCN(C[C@H]1N[C@@](CC)(C(=O)OC)[C@H]2C(=O)N(C)C(=O)[C@@H]12)C(=O)Nc1ccc(C)cc1`?
TDP1 cell CPT: 7%; TDP1 cell noCPT: -13%; HT1080NT lethal: 6%; HT1080 IDH1KD tx: 6%; IL-1B inflam inh: 37; ELG1 repair inh: inconclusive

Results for Nc1nc(NCCCN2CCOCC2)nc(Nc2ccccc2F)c1[N+](=O)[O-] ?
TDP1 cell CPT: -11%; TDP1 cell noCPT: 16µM*; HT1080NT lethal: 0%; HT1080 IDH1KD tx: -1%; IL-1B inflam inh: -57*; ELG1 repair inh: -8%

What do the screens show for `CCOC(=O)c1cc(=O)n2nc(-c3ccc(C)cc3)nc2s1`?
TDP1 cell CPT: -7%; TDP1 cell noCPT: -8%; HT1080NT lethal: 19%; HT1080 IDH1KD tx: 14%; IL-1B inflam inh: -6; ELG1 repair inh: 23%

What do the screens show for `Cc1ccc(C)c(NC(=O)CN(C)S(=O)(=O)c2ccccc2)c1`?
TDP1 cell CPT: -12%; TDP1 cell noCPT: -26%; HT1080NT lethal: 9%; HT1080 IDH1KD tx: 3%; IL-1B inflam inh: -18; ELG1 repair inh: -14%

Results for O=C(CCc1ccc(F)c(F)c1)NC1CCCN(Cc2ccc(Cl)cc2)C1 (stereo not drawn) ?
TDP1 cell CPT: inconclusive; TDP1 cell noCPT: inconclusive; HT1080NT lethal: -17%; HT1080 IDH1KD tx: -22%; IL-1B inflam inh: -78*; ELG1 repair inh: 0%

How did O=C(CN1C(=O)C(=O)c2ccccc21)c1ccccc1 do in these assays?
TDP1 cell CPT: 18µM*; TDP1 cell noCPT: 4.1µM*; HT1080NT lethal: 1%; HT1080 IDH1KD tx: 9%; IL-1B inflam inh: 12; ELG1 repair inh: 0%

Results for N/C(=N\OC(=O)CCC1CCCC1)c1ccccn1 ?
TDP1 cell CPT: -14%; TDP1 cell noCPT: -6%; HT1080NT lethal: 0%; HT1080 IDH1KD tx: 3%; IL-1B inflam inh: -7; ELG1 repair inh: inconclusive

What do the screens show for `COC(=O)CN(c1cc(Cl)ccc1OC)S(=O)(=O)c1ccc(C)cc1`?
TDP1 cell CPT: inconclusive; TDP1 cell noCPT: 18µM*; HT1080NT lethal: 18µM*; HT1080 IDH1KD tx: 16µM*; IL-1B inflam inh: 48; ELG1 repair inh: inconclusive

Results for Fc1ccc(-c2cc3nc4c(c(N5CCOCC5)n3n2)CCCC4)cc1 ?
TDP1 cell CPT: 18µM*; TDP1 cell noCPT: 16µM*; HT1080NT lethal: inconclusive; HT1080 IDH1KD tx: inconclusive; IL-1B inflam inh: inconclusive; ELG1 repair inh: -19%

What do the screens show for `Cc1cccc(S(=O)(=O)N2CCN(c3nc(-c4cccs4)nc4ccccc34)CC2)c1`?
TDP1 cell CPT: -10%; TDP1 cell noCPT: -13%; HT1080NT lethal: 1%; HT1080 IDH1KD tx: -2%
